Test results reported in publication PMC7826789 (International Journal of Molecular Sciences, 2021).

What was measured:
Settings in all cases: Compound Concentration (nM):1000
TXK = system: TXK
[1] = system: TYK2(JH1domain-catalytic)
[2] = system: TYK2(JH2domain-pseudokinase)
TYRO3 = system: TYRO3
ULK2 = system: ULK2
ULK3 = system: ULK3
VEGFR2 = system: T1, VEGFR2
T1 construct: gene KDR

VPS34 = system: T2, VPS34
T2 construct: gene PIK3C3

VRK2 = system: VRK2
WEE1 = system: WEE1
WEE2 = system: WEE2
WNK1 = system: WNK1
WNK2 = system: WNK2
WNK3 = system: WNK3
WNK4 = system: WNK4
YANK1 = system: T3, YANK1
T3 construct: gene STK32A

YANK2 = system: T4, YANK2
T4 construct: gene STK32B

YANK3 = system: T5, YANK3
T5 construct: gene STK32C

YES = system: T6, YES
T6 construct: gene YES1

ULK1 = system: ULK1
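Also: KINOMEscan scanMAX binding as percent activity remaining versus control; lower means stronger binding.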

Row | SMILES | Percent Control (TXK) | Percent Control [1] | Percent Control [2] | Percent Control (TYRO3) | Percent Control (ULK2) | Percent Control (ULK3) | Percent Control (VEGFR2) | Percent Control (VPS34) | Percent Control (VRK2) | Percent Control (WEE1) | Percent Control (WEE2) | Percent Control (WNK1) | Percent Control (WNK2) | Percent Control (WNK3) | Percent Control (WNK4) | Percent Control (YANK1) | Percent Control (YANK2) | Percent Control (YANK3) | Percent Control (YES) | Percent Control (ULK1)
1 | O=C1Nc2ccc(C(=O)c3ccco3)cc2C1=Cc1cc(Cl)c(O)c(Cl)c1 [GW406108X] | 100% | 35% | 41% | 86% | 71% | 60% | 78% | 11% | 74% | 100% | 100% | 89% | 100% | 93% | 100% | 100% | 100% | 100% | 100% | 
2 | COc1cccc(-n2ncc3c(N/N=C/c4ccncc4)ncnc32)c1 [GW784752X] | 90% | 88% | 11% | 74% | 69% | 100% | 75% | 100% | 85% | 100% | 89% | 98% | 100% | 100% | 100% | 100% | 88% | 100% | 87% | 67%
3 | NS(=O)(=O)c1ccc(N/N=C2\C(=O)Nc3ccc(C(=O)NCCc4c[nH]cn4)cc32)cc1 [GW300660X] | 100% | 81% | 84% | 100% | 37% | 65% | 79% | 86% | 100% | 100% | 100% | 100% | 100% | 95% | 100% | 100% | 100% | 100% | 100% | 38%
4 | O=C(Nc1n[nH]c2nc(-c3ccc(O)cc3)c(Br)cc12)C1CC1 [SB-725317] | 100% | 52% | 100% | 100% | 100% | 100% | 57% | 100% | 100% | 100% | 100% | 84% | 98% | 100% | 98% | 100% | 100% | 100% | 100% | 100%
5 | CC(C)COC(=O)c1ccc2c(c1)/C(=C/Nc1ccc(S(N)(=O)=O)cc1)C(=O)N2 [GW416981X] | 100% | 42% | 100% | 100% | 0.3% | 13% | 63% | 100% | 100% | 100% | 100% | 100% | 100% | 100% | 100% | 100% | 100% | 100% | 100% | 0.1%
6 | Cl.O=C(O[C@H]1CN[C@H](C#Cc2cc3ncnc(Nc4ccc5c(cnn5Cc5ccccc5)c4)c3s2)C1)N1CCOCC1 [GSK200398A] | 83% | 100% | 97% | 100% | 86% | 91% | 89% | 98% | 87% | 89% | 96% | 80% | 94% | 100% | 95% | 100% | 100% | 100% | 98% | 62%
7 | COC(=O)Nc1nc2ccc(Oc3ccc(NC(=O)Nc4cc(C(F)(F)F)ccc4F)cc3)cc2s1.Cl [GW693917A] | 77% | 100% | 100% | 71% | 84% | 78% | 13% | 76% | 73% | 87% | 100% | 76% | 100% | 100% | 67% | 100% | 100% | 94% | 51% | 62%
8 | C/C(Nc1ccc(S(N)(=O)=O)cc1)=C1/C(=O)Nc2ccccc21 [GW335962X] | 100% | 77% | 100% | 100% | 52% | 83% | 1.2% | 81% | 80% | 100% | 95% | 90% | 93% | 100% | 100% | 100% | 100% | 88% | 100% | 62%
9 | COc1ccc(COc2ccc(Cc3cnc(N)nc3N)cc2OC)cc1 [GW632580X] | 90% | 100% | 100% | 71% | 90% | 96% | 85% | 67% | 81% | 98% | 83% | 98% | 84% | 92% | 82% | 100% | 100% | 100% | 82% | 90%
10 | COc1cc(N2CCN(C(C)C)CC2)ccc1Nc1nc(Nc2ccc(F)cc2C(=O)NC[C@@H](O)CO)c2cc[nH]c2n1 [GSK1392956A] | 92% | 100% | 100% | 74% | 77% | 100% | 100% | 82% | 68% | 96% | 100% | 92% | 100% | 100% | 69% | 100% | 100% | 100% | 99% | 65%
